# High-throughput results deposited in PubChem by National Center for Advancing Translational Sciences (NCATS).
# PNC assembly inh: blocks assembly of the perinucleolar compartment; AID 2417; actives 3.1% (n = 140,000); activity change (PNC), negative = inhibition, % at 10 µM; PC3M PTB-GFP, PNC prevalence imaging, 16 h; hits give low values;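 active means readout at or below -70, meaning at least 70% loss of cells showing the perinucleolar compartment, a nuclear body marking cancer cells; inconclusive means readout between -30 and a set limit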;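 further: plate controls were DMSO wells for no effect and camptothecin positive control wells for full effect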
#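 Read-out is percentage of cells bearing a perinucleolar compartment, from automated 20x imaging of fixed, Hoechst-stained PC3M PTB-GFP cells. Cells were seeded 4 h, then exposed 16 h to compound (23 nl of library stock) in duplicate plates.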
# Luc counter: blocks Kinase-Glo luciferase, a counter-screen artifact | Q27757 | Kinase-Glo luciferase, ATP luminescence, 8 min | Potency, µM (highest dose often 38.3 µM), without a hit: at the highest dose activity change, negative = inhibition, most hits filed as inhibitors | actives 0.28% (n = 200,000); active means well fitted inhibition curve with a large enough effect; inconclusive means small, poorly fitted or top-dose-only effect; further: potency means the concentration at half of the fitted maximal effect; nearly all actives have a fitted effect of over 60% in size
#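 Compounds were added to a substrate mix at pH 7.2 (50 mM imidazole, 10 uM ATP, within the enzyme's linear range), followed by Kinase-Glo detection reagent; luminescence was measured after 8 minutes at ambient temperature.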
# HPGD block: inhibitors of human 15-hydroxyprostaglandin dehydrogenase (HPGD); P15428; purified HPGD, NADH fluorescence kinetic, PGE2 substrate; Potency, µM, without a hit: top-dose activity change, negative = inhibition, most hits filed as inhibitors; actives 4.3% (n = 150,000); AID 894; further: potency means the concentration at half of the fitted maximal effect
#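 NADH formation kinetics: reaction with 30 uM PGE2 and 1 mM NAD+ (final), 20 nM enzyme, Tris-HCl pH 8 with Tween 20, after 15 min compound preincubation at room temperature. Fluorescence change, last versus first of five reads.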
# LMNA splice mod: LMNA splicing modulation. Potency, µM (titrated, usually from 46.1 µM), for inactives: top-dose ratio change, negative = inhibition, usual class: inhibitors. actives 0.01% (n = 200,000). HeLa LMNA splicing GFP/RFP minigene ratio, 48 h; active means well fitted inhibition curve with a large enough effect in the signal ratio, with a control signal flat, not every such curve was filed as active; inconclusive means small, poorly fitted or top-dose-only effect, or effect the other way, or a change in a side signal; the % refers to the signal ratio; further: potency means the concentration at half of the fitted maximal effect
#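 S3 HeLa cells stably expressing lamin A-EGFP splicing minigene plus DsRed2, 600 cells/well, 48 h compound exposure at 37C. Laser-scanning cytometry; analysed as GFP (500-530 nm)/RFP (575-640 nm) total intensity ratio; 0.5% DMSO vehicle.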
# ALDH1A1 block: ALDH1A1 (human) enzyme inhibition. P00352. Purified ALDH1A1, NADH fluorescence, propionaldehyde substrate. Potency, µM (titrated, usually from 75.3 µM), for inactives: at the top dose activity, negative = inhibition, actives largely listed as inhibitors. actives 7.3% (n = 220,000);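 further: potency means the concentration at half of the fitted maximal effect; plate controls were no enzyme wells and a reference inhibitor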
# Target sequence (P00352 whole entry, looked up): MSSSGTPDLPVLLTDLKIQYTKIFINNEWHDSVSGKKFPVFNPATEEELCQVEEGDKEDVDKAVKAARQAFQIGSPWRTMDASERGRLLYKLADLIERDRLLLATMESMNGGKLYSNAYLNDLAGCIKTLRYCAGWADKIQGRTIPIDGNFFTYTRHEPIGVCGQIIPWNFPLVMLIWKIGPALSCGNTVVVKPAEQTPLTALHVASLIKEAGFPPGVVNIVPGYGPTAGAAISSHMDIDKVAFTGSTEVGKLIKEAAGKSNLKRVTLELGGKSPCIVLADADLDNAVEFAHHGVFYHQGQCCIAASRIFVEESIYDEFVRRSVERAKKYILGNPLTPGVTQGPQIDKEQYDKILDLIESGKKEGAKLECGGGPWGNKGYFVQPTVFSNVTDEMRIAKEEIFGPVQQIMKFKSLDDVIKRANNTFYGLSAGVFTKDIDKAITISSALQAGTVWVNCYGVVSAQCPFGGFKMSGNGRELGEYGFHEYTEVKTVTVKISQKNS
# Active calls of the source: *; ? = inconclusive; nt = not tested or not shown; [ ] = dose if it differs, or a comment. Compounds with a hit are over-represented: about 10% of the library has one in this group of screens. Unless noted, the call rests on the fitted dose curve; in most records, active means well fitted inhibition curve with a large enough effect (not every such curve was filed as active); inconclusive means small, poorly fitted or top-dose-only effect, or another doubt; inactive means no such curve, though single readings can be large or run the other way. Unless noted, on the % scale 0 is the no-effect control and ±100 the full control effect.
SMILES,PNC assembly inh,Luc counter,HPGD block,LMNA splice mod,ALDH1A1 block
O=C(C1=C[C@@H]2[C@H]3C(=O)N(c4ccccc4)C(=O)[C@H]3[C@@H](C(=O)c3ccc(Cl)cc3)N2C=C1)c1ccccc1,-27,-4%,-16%,-1%,20µM*
C=C1C2=CC(=O)OC(c3ccoc3)[C@]2(C)CCC1[C@]1(C)C=CC(=O)C(C)(C)C1CC(=O)OC (some centres undefined),nt,-6%,-4%,nt,?
COc1cccc(NC(=O)Cn2nnc(C(=O)NCCc3ccccc3)c2N)c1,nt,nt,nt,6%[46 µM],nt
COCCn1c(=O)c(CCc2ccccc2)nc2cnc(N(C)C)nc21,nt,nt,nt,-5%,?
COc1ccc(S(=O)(=O)Nc2ccc(S(=O)(=O)N3CCCCC3)cc2)cc1,18,2%,-11%,0%,0.35µM*
CCOC(=O)OCC1OC(c2ccccc2)C=CC1Oc1cccc(N(C)C)c1 (centres undefined),nt,nt,nt,nt,5%[13.5 µM]
COCCCN=C1NN=C(c2cc(C)n(-c3ccccc3F)c2C)CS1,nt,-3%,nt,nt,25µM*
CC1(C)S[C@@H]2[C@H](NC(=O)C(N)c3ccccc3)C(=O)N2[C@H]1C(=O)O (some centres undefined),nt,-2%[17.1 µM],-15%,?,7%[20.9 µM]
COc1ccc(Oc2ncc3nc(C)c(=O)n(CCc4ccccc4)c3n2)cc1,nt,1%,-5%,nt,0.22µM*
COc1cccc2c1C(=O)c1c(O)c3c(c(O)c1C2=O)C[C@@](O)(C(=O)CO)C[C@@H]3O[C@@H]1C[C@H](N)[C@H](O)[C@H](C)O1,nt,-15%,-8%,nt,20µM*
CC1CCCCC1NC(=O)CSc1nncs1 (centres undefined),?,1%,22µM*,-4%,1%
COc1ccccc1CNC(=O)COCc1cc(-c2ccc3c(c2)OCO3)on1,nt,nt,nt,-6%[46 µM],nt
O=C(CN1CCOCC1)N1N=C(c2cccs2)CC1c1cccs1 (centres undefined),nt,0%,nt,-9%[46 µM],-3%
O=C(CC1SC(=O)N(c2ccccc2)C1=O)Nc1ccccc1 (centres undefined),?,-6%,?,3%,8.9µM*
COc1ccccc1N1CCN(C(=O)c2cnn(C(C)(C)C)c2C2CCN(C(=O)OC(C)(C)C)CC2)CC1,nt,nt,nt,-5%[46 µM],nt
CSc1ncc(C(=O)NCc2cccc(Br)c2)c(-c2ccccc2)n1,nt,nt,nt,14%[46 µM],nt
CC(C)CC(=O)Nc1ccc(S(=O)(=O)Nc2cc3c(cc2N2CCOCC2)n(C)c(=O)c(=O)n3C)cc1,nt,nt,nt,-1%[46 µM],nt
CCOC(=O)c1c(N)sc(-c2ccccc2)c1C,-19,-2%,?,-2%,?
COc1ccc(NC2CS(=O)(=O)CC2NCc2ccccc2)cc1 (centres undefined),-116*,2%,-1%,-9%,-2%
CCCOc1ccc(N2C(=O)CC(SC(=NC)Nc3ccc(F)cc3)C2=O)cc1 (centres undefined),30,-4%,-10%,-6%,2%
O=C(NCCCN1CCOCC1)c1ccc(Cc2nc3ccccc3[nH]2)cc1,nt,-2%,-6%,nt,9%
O=C(N1CCCCCC1)N1CCN(S(=O)(=O)c2ccccc2)CC1,20,6%,-6%,6%,6.3µM*
Cc1nn(CCC(N)=S)c2nc(-c3cccs3)cc(C(F)(F)F)c12,?,2%,28µM*,-7%,13µM*
O=C(CCSc1ccc(Cl)cc1)NC1CCCCC1,-109*,2%,4.5µM*,25%,11%
O=C(O)CCc1ccc(-c2cccs2)o1,-14,0%,22µM*,1%,1µM*
Cc1nc2cnc(N3CCOCC3)nc2n(CCc2ccccc2)c1=O,nt,nt,nt,-25%,?
Cn1c(C(=O)N2CCCC2)cc2c(=O)n(C)c3ccccc3c21,-2,18%,22µM*,-5%,-2%
O=C1C(=O)N(CNc2cccnc2)c2ccccc21,?,-1%,16µM*,-3%,-1%
CN(C)CCCCNC(=O)c1ccc(-n2c(=O)c(=O)[nH]c3ccccc32)cc1,nt,0%,-10%,nt,6%
N#CC1=C(N)NC(SCC(=O)Nc2ccccc2)=C(C#N)C12CCCC2,-7,3%,18µM*,-7%,4.5µM*
